Data on 21 molecules can be found in PubChem BioAssay AID540361 (National Center for Advancing Translational Sciences (NCATS), 2011).

Records with an inconclusive call do not appear. The source made the active and inactive calls. Calls come from the whole dose curve; as a rule, active = well fitted curve in the direction sought with a large enough effect; inconclusive = small, poorly fitted or top-dose-only effect, or another doubt; inactive = no such curve, though single readings can be large or run the other way.

Alpha-galactosidase A (Homo sapiens), sequence (P06280 whole entry, looked up): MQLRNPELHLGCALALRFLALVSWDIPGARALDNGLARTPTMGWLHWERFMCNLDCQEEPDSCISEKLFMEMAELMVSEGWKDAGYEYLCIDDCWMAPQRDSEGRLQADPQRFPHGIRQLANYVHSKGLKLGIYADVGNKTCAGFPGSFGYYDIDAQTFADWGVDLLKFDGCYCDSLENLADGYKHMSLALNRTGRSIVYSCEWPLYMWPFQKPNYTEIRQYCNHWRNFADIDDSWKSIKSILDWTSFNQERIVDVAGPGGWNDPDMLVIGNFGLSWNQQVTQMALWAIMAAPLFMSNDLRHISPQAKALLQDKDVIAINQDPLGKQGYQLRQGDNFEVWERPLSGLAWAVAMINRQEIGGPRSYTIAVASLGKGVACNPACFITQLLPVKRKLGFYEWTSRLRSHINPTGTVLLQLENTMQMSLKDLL

The target in the assay is Alpha-galactosidase A (Homo sapiens) (UniProt P06280). Put plainly: Activators of Human alpha-Glucosidase as a Potential Chaperone Treatment of Pompe Disease: Alpha-Galactosidase Counter Screen. The settings on record: purified human alpha-galactosidase, 4-MU fluorogenic substrate; series mostly up to 57.1 µM. The text has this:
Alpha-glucosidase is responsible for hydrolysis of terminal, non-reducing 1,4-linked alpha-D-glucose residues with release of alpha-D-glucose. It is a lysosomal hydrolase that is required for the degradation of a small percentage (1-3%) of cellular glycogen in human. Deficiency of this enzyme results in glycogen-storage disease type II (GSDII), also referred to as Pompe disease, an autosomal recessive disorder. Structurally normal glycogen is accumulated in lysosomes and cytoplasm in affected patients, primarily in muscle tissues. Excessive glycogen storage within lysosomes may interrupt normal functioning of other organelles and leads to cellular injury. In turn, this leads to enlargement and dysfunction of the entire organ involved (eg, cardiomyopathy and muscle weakness). It has reported that the improper folding and trafficking of alpha-glucosidase resulting from the genetic mutations may account for a significant number of Pompe patients. […] After screening for activators for alpha-glucosidase, we used this counter screen against alpha-galactosidase to test for specificity of the hits. NIH Chemical Genomics Center [NCGC] NIH Molecular Libraries Probe Production Centers Network [MLPCN] MLPCN Grant: MH086442-01 Assay Submitter (PI): Wei Zheng
This is a fluorogenic enzyme assay with 4-methylumbelliferyl-[…] as the substrate and human alpha-galactosidase as the enzyme preparation. Upon the hydrolysis of this fluorogenic substrate, the resulting product, 1. 4-methyllumbelliferone, can be excited at 365 nm and emits at 440 nm which can be detected by a standard fluorescence plate reader. Data were normalized to the controls for basal activity (without enzyme) and 100% activity (with enzyme). In the AC50 values were determined from concentration-response data modeled with the standard Hill equation. Assay buffer: 50 mM citric acid (titrated with potassium phosphate to pH 5.0), 0.005% Tween-20, pH 5.0. (pH 5.0 is an optimal condition for this enzyme assay) 1536-well assay protocol for the human alpha-galactosidase: (1) Add 2 ul/well of enzyme (4 nM final) (2) Add 23 nL compounds in DMSO solution. The final titration was 0.7 nM to 77 uM. (3) Add 1 ul of substrate (400 uM final) (4) Incubate at room temperature for 20 min. (5) Add 2 ul stop solution (1M NaOH and 1M Glycine mixture, pH 10) (6) Detect the assay plate in a ViewLux plate reader (PerkinElmer) with Ex=365 nm and Em=440nm. Keywords: Alpha-glucosidase, Pompe Disease, pharmacological chaperone, chaperone therapy, high throughput screening, alpha-glucosidase inhibitor, MLSMR, MLSCN, NIH Roadmap, qHTS and NCGC
In the case of `COc1ccc(CCn2c(=S)[nH]c(=O)c3c(C)cc(C)nc32)cc1OC`, the molecule was called inactive.
Regarding `CCCN1CNc2c(c(=O)[nH]c(=S)n2Cc2ccc(OC)c(OC)c2)C1`, the molecule was called inactive.
The same measure for `COc1ccc(C#Cc2c[nH]c(=O)c3cncnc23)cc1OC`: “inactive”; for `COc1ccc(CCn2c3c(c(=O)[nH]c2=S)CN(c2ccccc2)CN3)cc1OC`: “inactive”.
Under `COc1ccc(CCn2c3c(c(=O)[nH]c2=S)CN(C)CN3)cc1OC` stands “inactive”; under `COc1ccc(C#Cc2cnc(Cl)c3cncnc23)cc1OC`, “inactive”.
As to `c1csc(-c2nc(NCC3CCCO3)c3ccccc3n2)c1` (stereo unspecified), the outcome was inactive.
The same measure for `COc1ccc(CCn2c3c(c(=O)[nH]c2=S)CN(C(C)C)CN3)cc1OC`: “inactive”; for `CCCN1CNc2c(c(=O)[nH]c(=S)n2CCc2cccc(C)c2C)C1`: “inactive”; for `CCCN1CNc2c(c(=O)[nH]c(=S)n2CCc2ccc(C)c(C)c2)C1`: “inactive”.
The same measure for `O=S(=O)(c1ccc(Cl)cc1)N1CCN(c2nc(-c3cccs3)nc3ccccc23)CC1`: “inactive”; for `CCCN1CNc2c(c(=O)[nH]c(=S)n2CCC(C)(C)C)C1`: “inactive”; for `COc1ccc(CCc2c[nH]c(=O)c3cncnc23)cc1OC`: “inactive”.
Under `CCCN1CNc2c(c(=O)[nH]c(=S)n2CCc2ccc3c(c2)OCCO3)C1` stands “inactive”; under `CCCN1CNc2c(c(=O)[nH]c(=S)n2CCc2ccsc2)C1`, “inactive”; under `OCCNc1nc(-c2cccs2)nc2ccccc12`, “inactive”.
Consider `CCCN1CNc2c(c(=O)[nH]c(=S)n2CCc2cc(C)ccc2C)C1`, for which the molecule was called inactive.
The same measure for `CCCN1CNc2c(c(=O)[nH]c(=O)n2CCc2ccc(OC)c(OC)c2)C1`: “inactive”; for `O=S(=O)(c1ccc(Cl)cc1)N1CCN(c2nc(Nc3cc(Cl)ccc3O)nc3ccccc23)CC1`: “inactive”; for `COc1ccc(CCn2c(=S)[nH]c(=O)c3nccnc32)cc1OC`: “inactive”.
For the molecule `CCCN1CNc2c(c(=O)[nH]c(=S)n2CCc2c(C)cccc2C)C1`, the call was inactive.
